Pf Dd2 growth: blocks in vitro growth of P. falciparum Dd2; P. falciparum Dd2 growth, SYBR Green, 72 h; Potency, µM (top dose mostly 28.9 µM), inactives show top-dose activity, negative = inhibition, usual class: inhibitors; 120,000 compounds, 4.3% hits; AID 1347417; active = well fitted inhibition curve with a large enough effect;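 also: plate controls were DMSO vehicle for no effect and reference drug for full effect; nearly all actives have a fitted effect of over 65% in size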
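Infected erythrocytes (Dd2, 0.3% parasitemia, 2.5% hematocrit final) are added to compound in RPMI-1640/Albumax II medium, grown 72 h at 37C in low oxygen, then lysed with saponin/Triton-X containing SYBR Green and read by fluorescence.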
* hit, by the source's call; i = inactive; [ ] = another dose, or the depositor's remark. The full list was thinned out, with hits kept by preference. Potency is read from the fitted curve at half-maximal effect.

SMILES	Pf Dd2 growth
CCN(CC)Cc1cnc2c(C(=O)N(C)C(C)c3ccccn3)cnn2c1 (centres undefined)	-15%
CCOC(=O)Cn1c(=O)n(-c2cccc(Cl)c2)c2nc(-c3ccccc3Cl)nc(C(N)=O)c21	10µM*
CC(=O)Nc1ccc(CN2CCCC23Cc2ccccc2CNC3=O)cc1 (centres undefined)	-1%
Cc1ccc(C(=O)N2CCc3cc(CNS(=O)(=O)c4cccs4)ccc32)cc1	8.9µM*
CCc1noc(-c2cn(C3CCN(C(=O)c4ccc(OC)c(OC)c4)C3)nn2)n1 (centres undefined)	i
CC(=O)N1CCC([C@@H]2CN(Cc3cccc(Cl)c3)C[C@H]2CO)CC1	i
Cc1nc(C2CC(O)C2)cc(N2CCC(OCc3cccnc3)CC2)n1 (centres undefined)	-24%
O=C1Nc2ccccc2OCC12CCN(Cc1cncs1)CC2	i
Cc1cc(Br)ccc1NC(=O)c1c(C)oc2ncnc(N3CCCCC3)c12	-1%
Cc1ccccc1Nc1nnc(-c2ccc(C)c(S(=O)(=O)N3CCOCC3)c2)c2ccccc12	31%
CCN1CCCC2(Cc3ccccc3CN(C(=O)C(C)C)C2)C1 (centres undefined)	11µM*
CCc1ccc(C2C(C(=O)Nc3ccccc3OC)=C(C)Nc3c(C(=O)Nc4ccc(C)cc4)cnn32)cc1 (centres undefined)	11µM*
O=C(NCCc1ccc(Cl)cc1)c1nc(-c2ccc(Cl)nc2)c2cnccn12	8.9µM*
CCN1c2cc(C(=O)Nc3cccc(F)c3)ccc2C(=O)N2CCCCC21 (centres undefined)	-5%
Cc1ccccc1C(=O)N1CCC(C(=O)Nc2ccc(F)cc2F)CC1	38%
COc1ccc(C2C=C(c3ccc(Br)cc3)Nc3nnnn32)c(OC)c1 (centres undefined)	-30%
COc1cc(OC)cc(-c2nc3ccc(-c4ccc(OC)c(OC)c4OC)cc3o2)c1	i
COc1ccc(CN2CCC(O)(c3csc(CN4CCN(C)CC4)n3)CC2)cc1	i
COc1ccc(-c2noc([C@@H]3C[C@@H](O)CN3C3CCN(C)CC3)n2)cc1	-30%[44.1 µM]
COc1ccc(-c2noc(-c3cccn3CC(=O)N3CCN(c4ccccc4OC)CC3)n2)cc1F	-23%
COc1ccc(Cn2c(C(=O)O)c(CNCCc3cc(OC)ccc3OC)c3ccc(C)cc32)cc1	8.9µM*
COc1ccc(NC(=O)Cn2c(SCc3cc(C)ccc3C)nc3ccncc32)c(OC)c1OC	-17%
O=C(c1ccc(CC2CCN(C(=O)C3CCCO3)CC2)cc1)N1CCOCC1 (centres undefined)	10%
CCc1ccccc1NC(=O)C1CCN(C(=O)c2ncn3c2COC(c2ccc(F)cc2)C3)CC1 (centres undefined)	i
CCc1nc(C)sc1C(=O)N[C@@H]1COCC[C@H]1Oc1ccc(C#N)cc1	-20%
SMILES	Pf Dd2 growth
O=C(N[C@H]1CCN2C(=O)c3ccccc3NC(=O)[C@@H]2C1)c1ccncc1	-1%[44.1 µM]
CC1CCC2(CC1)OCC(C(=O)NCc1ccccc1)N2C(=O)c1cccc(Cl)c1 (centres undefined)	i
COc1ccc(CN2CCc3nc(C(=O)NCc4cccc(F)c4)oc3CC2)cc1	-3%[44.1 µM]
CCN(CC)C(=O)CC[C@@H]1CNC(=O)[C@@H]2C[C@H](NCc3ccccc3)CN12	10%[44.1 µM]
CCc1ccccc1NC(=O)CSc1nc(-c2ccccc2OC)nc2c1Cc1c(CO)cnc(C)c1O2	-12%
COc1cccc(CN2CCC3(CC2)C(=O)NCN3Cc2ccc(Cl)cc2)c1	-17%
O=C(O)c1ccc2c(c1)n(Cc1ccc(F)cc1)c(=O)c1ccnn12	-12%
C=CCCC(CN1CCOCC1)Oc1ccc(Cn2ccnc2)cn1 (centres undefined)	-15%
COC[C@@H]1CN(C(=O)Cc2cccc(C)c2)C[C@H]1c1nc(C)no1	35%
CCOc1cc(=O)n2c(c1C(=O)Nc1ccccc1)CCCC2	27%
CN1CC(=O)N(c2ccccc2F)Cc2c(NCc3ccccn3)ncnc21	-21%
CCOC(=O)c1c(C)oc2nc(C)nc(NCCc3ccc(S(N)(=O)=O)cc3)c12	i[5.79 µM]
CC(C)C[C@@H]1N[C@H](C(=O)NCCN(C)C)Cc2cn(Cc3ccccn3)c3cccc1c23	-19%[44.1 µM]
CCOc1ccccc1NC(=O)N1CCCC1c1nc(CCOCC2CCOCC2)no1 (centres undefined)	-21%
Cc1ccc(NC(=O)Cn2ccn3nc4c(c3c2=O)CCCCC4)cc1F	21%
Cc1cc(C[C@@H]2COC[C@@H]2NC(=O)CCN2CCCC2=O)on1	-4%
COc1ccc(CCNc2nc(SCc3cccc(F)c3)nc3ccccc23)cc1OC	-18%
O=C(CN1C(=O)NC2(CCOCC2)C1=O)NCc1ccccc1	46%
Cc1oc(-c2cccc(Cl)c2)nc1CSc1nncn2c1cc1occc12	145%[5.79 µM]
CS(=O)(=O)N(C1CC1)C1CCOC2(CCN(C(=O)c3ccc(F)cc3)CC2)C1 (centres undefined)	i
Cc1noc(C)c1S(=O)(=O)N1CCC(c2noc(-c3cnccn3)n2)C1 (centres undefined)	i[5.79 µM]
Cc1ccc(-n2ncc(C(=O)NCc3ccco3)c2C2CCN(C(=O)OC(C)(C)C)CC2)cc1C	11µM*
O=C(O)c1cccc(-c2cc(C(F)(F)F)ccc2Cl)c1	4%
COc1ccc(CN(Cc2ccco2)c2cnc(S(C)(=O)=O)nc2C(=O)Nc2ccc(C)cc2C)cc1	-1%
CC(C)CC(=O)N1CCC(C(NC(=O)c2ccccc2)C(=O)N2CCCCC2)CC1 (centres undefined)	-18%
SMILES	Pf Dd2 growth
CCN1CCN(Cc2c(O)ccc3c(=O)c(Oc4ccccc4Cl)c(C(F)(F)F)oc23)CC1	0.25µM*
COc1ccc(NC(=O)Cn2c(-c3ccccc3)nc(C)c(CCO)c2=O)cc1OC	i
Cc1ccc(S(=O)(=O)Nc2ccc(C)n(CC(=O)N3CCCN(C)CC3)c2=O)cc1	-1%
O=C(Cn1cccc1-c1nc(-c2ccc3c(c2)OCO3)no1)Nc1ccccc1Cl	i
Cc1cc(C)c(CNC(=O)c2cc(-c3ccc(CN(C)C)cc3)cc3ncn(C)c23)c(=O)[nH]1	-18%
Cc1ccc(CNC(=O)N2CCCCCNC(=O)[C@@H]3CCC[C@@H]32)cc1	23%
Cc1ncccc1C(=O)NCC(=O)N1CCCCCNC(=O)CC1c1ccccc1 (centres undefined)	14%
COC1C(=O)N(CC2CC2)C12CCN(C(=O)c1cnccc1C)CC2 (centres undefined)	9%
O=C(Cn1c(-c2cccs2)cc2ccccc21)NCCCN1CCN(c2cccc(Cl)c2)CC1	11µM*
Cc1sc2nc(CCN)nc(N(C)CCCCN3CCOCC3)c2c1C	i
CCn1cc(-c2ccc(Cl)cc2)cc1C(=O)NCCCN1CCCC1=O	-11%
CC(C)(C)c1ccc(-c2cc(C[C@H]3CNCC[C@H]3CC(=O)N3CCN(c4ccc(F)cc4)CC3)no2)cc1	i
CCOC(=O)c1c(C)oc2nc(C)nc(NCc3ccccc3OC)c12	8.9µM*
Cc1ccc(S(=O)(=O)NCCc2nnc3ccc(SCc4ccccc4C)nn23)cc1	7.9µM*
COc1ccc(C(=O)N2CCCC3(CC(Cc4ccccc4)=NO3)C2)cc1 (centres undefined)	-1%
COc1ccc(N2CC(C(=O)N3CCC(C(=O)N4CCC(C#N)CC4)C3)NC2=O)cc1 (centres undefined)	i
CC(C)N1CCC(OCCCNC(=O)CN2CC3CC(C2)[C@H]2CCCC(=O)N2C3)CC1 (some centres undefined)	-32%
CCCN1CCC2(CCN(C(=O)Nc3ccccc3)CC2)Oc2ccccc21	i
O=C1NCCCCCN(C(=O)NCCc2ccccc2)[C@H]2CCCC[C@@H]12	-7%
Cc1cnn(CCC(=O)N[C@@H]2CN(Cc3ccccc3)C[C@H]2CN(C)C)c1	-1%
CCn1cc(C(=O)NCc2ccccc2Cl)c(=O)c2cc(S(=O)(=O)N3CCOCC3)ccc21	-12%

Screening data: PubChem BioAssay, National Center for Advancing Translational Sciences (NCATS)
